Common to all, as to assay: yeast three-hybrid, YBZ-1, SC-Leu-His + 0.5 mM 3-AT, 4 days
Holding throughout (settings): tags: N-Gal4 AD-HA kept; label: inside an RPR1-promoter hybrid RNA with tandem MS2 sites; ssRNA

The target of one test is PUM1 PUF domain R4-DWT (Homo sapiens, UniProt Q14671 828-1176, N971D;H972W;Q975T). The procedure, abridged:
(§1)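 Matching RNA elements and Pumilio-1 PUF domain libraries, randomized at the three base-contacting residues of every repeat, were co-expressed from a centromeric plasmid in strain YBZ-1 (LexA–MS2 coat fusion, HIS3 reporter). The repeat regions were PCR-amplified and Illumina-sequenced from cells grown four days on SC-Leu (input) or SC-Leu-His + 0.5 mM 3-AT (selection). The interaction score is the log change in variant frequency from input to selection. It is computed in log2, with a pseudocount of 1 for absent variants.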

In a further test the target is PUM1 PUF domain R3-LFE (Homo sapiens, UniProt Q14671 828-1176, C935L;R936F;Q939E). The essentials:
as §1

The target in a further test is PUM1 PUF domain R3-API (Homo sapiens, UniProt Q14671 828-1176, C935A;R936P;Q939I). The essentials:
as §1

The target in another test is PUM1 PUF domain R3-SNF (Homo sapiens, UniProt Q14671 828-1176, C935S;R936N;Q939F). The essentials: as §1
The next test concerns the target T1, PUM1 PUF domain R6-VWC (Homo sapiens, UniProt Q14671 828-1176, N1043V;Y1044W;Q1047C).
T1 sequence: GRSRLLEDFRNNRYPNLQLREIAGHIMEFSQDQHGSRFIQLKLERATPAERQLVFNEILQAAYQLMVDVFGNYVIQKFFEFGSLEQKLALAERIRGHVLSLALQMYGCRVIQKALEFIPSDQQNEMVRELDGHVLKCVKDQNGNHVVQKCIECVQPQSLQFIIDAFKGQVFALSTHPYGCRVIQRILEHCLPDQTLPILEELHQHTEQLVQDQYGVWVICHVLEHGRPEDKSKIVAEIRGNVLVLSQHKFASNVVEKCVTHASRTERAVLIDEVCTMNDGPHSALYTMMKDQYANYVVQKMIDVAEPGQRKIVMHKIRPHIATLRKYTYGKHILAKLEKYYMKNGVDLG
The procedure, abridged: as §1

The next test concerns the target PUM1 PUF domain R5-LHC (Homo sapiens, UniProt Q14671 828-1176, C1007L;R1008H;Q1011C). The essentials: as §1
Another test concerns the target T2, PUM1 PUF domain R6-GFR (Homo sapiens, UniProt Q14671 828-1176, N1043G;Y1044F;Q1047R).
T2 sequence: T1 sequence with V216G, W217F, C220R
The essentials:
as §1

In a further test the target is PUM1 PUF domain R8-KHR (Homo sapiens, UniProt Q14671 828-1176, N1122K;Y1123H;Q1126R). The procedure, abridged:
as §1

The target in the next test is PUM1 PUF domain R8-RFD (Homo sapiens, UniProt Q14671 828-1176, N1122R;Y1123F;Q1126D). The essentials:
as §1

In another test the target is PUM1 PUF domain R7-TRR (Homo sapiens, UniProt Q14671 828-1176, S1079T;N1080R;E1083R). The essentials:
as §1

A further test concerns the target PUM1 PUF domain R1-QLR (Homo sapiens, UniProt Q14671 828-1176, S863Q;R864L;Q867R). The procedure, abridged: as §1

Residue numbers refer to the chain shown, from its start.

Regarding “GGCUAGAACUAGUGGAUCCCCCGGCGCCCGGCGGCUCGAGCCCGGGUAAGUGUAAAUAGUCUGCAUGCCGCCGGGCGCCAUGCCUGCAGGUCGACUCUAGAAAACAUG”, the binding signal in the test with PUM1 PUF domain R4-DWT was 6.18 log2 enrichment (interaction score); in the test with PUM1 PUF domain R3-LFE it was 3.02 log2 enrichment (interaction score); with PUM1 PUF domain R3-API, 3.13 log2 enrichment (interaction score); in the test with PUM1 PUF domain R3-SNF it was 2.65 log2 enrichment (interaction score); with PUM1 PUF domain R6-VWC it was 3.32 log2 enrichment (interaction score); with PUM1 PUF domain R5-LHC, 2.44 log2 enrichment (interaction score). Further, the binding signal with PUM1 PUF domain R6-GFR is 4.38 log2 enrichment (interaction score); with PUM1 PUF domain R8-KHR, 2.92 log2 enrichment (interaction score).
In the case of “GGCUAGAACUAGUGGAUCCCCCGGCGCCCGGCGGCUCGAGCCCGGGUAAGCGUAAAUAGUCUGCAUGCCGCCGGGCGCCAUGCCUGCAGGUCGACUCUAGAAAACAUG”, the figures for the binding signal with PUM1 PUF domain R8-RFD and with PUM1 PUF domain R8-KHR were 4.38 log2 enrichment (interaction score) and 6.43 log2 enrichment (interaction score), respectively.
In the case of “GGCUAGAACUAGUGGAUCCCCCGGCGCCCGGCGGCUCGAGCCCGGGUAAGUCUAAAUAGUCUGCAUGCCGCCGGGCGCCAUGCCUGCAGGUCGACUCUAGAAAACAUG”, the binding signal with PUM1 PUF domain R7-TRR is 3.35 log2 enrichment (interaction score).
With “GGCUAGAACUAGUGGAUCCCCCGGCGCCCGGCGGCUCGAGCCCGGGUAAGUGUAAAUCGUCUGCAUGCCGCCGGGCGCCAUGCCUGCAGGUCGACUCUAGAAAACAUG”, the binding signal with PUM1 PUF domain R1-QLR was 4.6 log2 enrichment (interaction score).

For the origin of these results see PMC8384837, “Expanding the binding specificity for RNA recognition by a PUF domain”.
